Laboratory results taken from paper PMC11996681, “Interfacial water confers transcription factors with dinucleotide specificity”.

Columns and labels:
Assay in all cases: HT-SELEX; SELEX buffer: 10.4 mM Tris-HCl pH 7.5, 51.4 mM NaCl, 1.4 mM MgCl2, 4% glycerol, 100 uM EGTA, 0.7 mM DTT, 3.7 ug/ml poly-dI-dC, 1.4 uM ZnSO4; room temperature (2); high values mean tight binding
Details in all cases: protein: recombinant; dsDNA, one strand shown
[1] = molecular target: BARHL2 DBD ctrl (unmutated, SELEX) (human, UniProt Q9NY43 227-293)
Chain of BARHL2 DBD ctrl (unmutated, SELEX) (Q9NY43 227-293, stated change not applied): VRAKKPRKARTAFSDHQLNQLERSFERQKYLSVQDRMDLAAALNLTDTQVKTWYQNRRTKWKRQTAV

[2] = molecular target: BARHL2 DBD T278I/T285N (HMX3) (human, UniProt Q9NY43 227-293, T278I;T285N)
Chain of BARHL2 DBD T278I/T285N (HMX3) (Q9NY43 227-293 T278I/T285N): as the sequence (Q9NY43 227-293, stated change not applied) above, with T52I, T59N counted along it

[3] = molecular target: BARHL2 DBD T278V (EMX1) (human, UniProt Q9NY43 227-293, T278V)
Chain of BARHL2 DBD T278V (EMX1) (Q9NY43 227-293 T278V): as the sequence (Q9NY43 227-293, stated change not applied) above, with T52V counted along it

[4] = molecular target: BARHL2 DBD T278I (NKX1.2) (human, UniProt Q9NY43 227-293, T278I)
Chain of BARHL2 DBD T278I (NKX1.2) (Q9NY43 227-293 T278I): as the sequence (Q9NY43 227-293, stated change not applied) above, with T52I counted along it

[5] = molecular target: BARHL2 DBD T285M (NANOG) (human, UniProt Q9NY43 227-293, T285M)
Chain of BARHL2 DBD T285M (NANOG) (Q9NY43 227-293 T285M): as the sequence (Q9NY43 227-293, stated change not applied) above, with T59M counted along it

[6] = molecular target: BARHL2 DBD T278I/T285V (HOXB13) (human, UniProt Q9NY43 227-293, T278I;T285V)
Chain of BARHL2 DBD T278I/T285V (HOXB13) (Q9NY43 227-293 T278I/T285V): as the sequence (Q9NY43 227-293, stated change not applied) above, with T52I, T59V counted along it

[7] = molecular target: BARHL2 DBD T278N/T285I (PBX1) (human, UniProt Q9NY43 227-293, T278N;T285I)
Chain of BARHL2 DBD T278N/T285I (PBX1) (Q9NY43 227-293 T278N/T285I): as the sequence (Q9NY43 227-293, stated change not applied) above, with T52N, T59I counted along it

[8] = molecular target: BARHL2 DBD T278V/T285A (ALX4) (human, UniProt Q9NY43 227-293, T278V;T285A)
Chain of BARHL2 DBD T278V/T285A (ALX4) (Q9NY43 227-293 T278V/T285A): as the sequence (Q9NY43 227-293, stated change not applied) above, with T52V, T59A counted along it

[9] = molecular target: BARHL2 DBD T278I/T285M (HOXA3) (human, UniProt Q9NY43 227-293, T278I;T285M)
Chain of BARHL2 DBD T278I/T285M (HOXA3) (Q9NY43 227-293 T278I/T285M): as the sequence (Q9NY43 227-293, stated change not applied) above, with T52I, T59M counted along it

[10] = molecular target: BARHL2 DBD T278V/T285M (MEOX2) (human, UniProt Q9NY43 227-293, T278V;T285M)
Chain of BARHL2 DBD T278V/T285M (MEOX2) (Q9NY43 227-293 T278V/T285M): as the sequence (Q9NY43 227-293, stated change not applied) above, with T52V, T59M counted along it

[11] = molecular target: BARHL2 DBD T278I/T285A (CDX1) (human, UniProt Q9NY43 227-293, T278I;T285A)
Chain of BARHL2 DBD T278I/T285A (CDX1) (Q9NY43 227-293 T278I/T285A): as the sequence (Q9NY43 227-293, stated change not applied) above, with T52I, T59A counted along it

[12] = molecular target: BARHL2 DBD T278I/T285S (DLX1) (human, UniProt Q9NY43 227-293, T278I;T285S)
Chain of BARHL2 DBD T278I/T285S (DLX1) (Q9NY43 227-293 T278I/T285S): as the sequence (Q9NY43 227-293, stated change not applied) above, with T52I, T59S counted along it

[13] = molecular target: BARHL2 DBD T278N/T285Q (SIX6) (human, UniProt Q9NY43 227-293, T278N;T285Q)
Chain of BARHL2 DBD T278N/T285Q (SIX6) (Q9NY43 227-293 T278N/T285Q): as the sequence (Q9NY43 227-293, stated change not applied) above, with T52N, T59Q counted along it

[14] = molecular target: BARHL2 DBD T285A (LBX1) (human, UniProt Q9NY43 227-293, T285A)
Chain of BARHL2 DBD T285A (LBX1) (Q9NY43 227-293 T285A): as the sequence (Q9NY43 227-293, stated change not applied) above, with T59A counted along it

[15] = molecular target: BARHL2 DBD T278N/T285R (PKNOX1) (human, UniProt Q9NY43 227-293, T278N;T285R)
Chain of BARHL2 DBD T278N/T285R (PKNOX1) (Q9NY43 227-293 T278N/T285R): as the sequence (Q9NY43 227-293, stated change not applied) above, with T52N, T59R counted along it

Which binding signal [1] does the source give for TAAACG here?
The binding signal was 28 fold enrichment.

What about the binding signal [2] of the same sequence?
The binding signal was 4 fold enrichment.

And the binding signal [3]?
Its binding signal is 7.8 fold enrichment.

And the binding signal [4]?
Its binding signal is 6.6 fold enrichment.

What about the binding signal [5] of the same sequence?
The binding signal was 3.8 fold enrichment.

And the binding signal [6]?
Its binding signal is 2.4 fold enrichment.

What about the binding signal [7] of the same sequence?
The binding signal was 2.8 fold enrichment.

And the binding signal [8]?
Its binding signal is 3.3 fold enrichment.

And the binding signal [9]?
Its binding signal is 2.5 fold enrichment.

What about the binding signal [10] of the same sequence?
Its binding signal is 3.1 fold enrichment.

And the binding signal [11]?
The binding signal was 3.7 fold enrichment.

And the binding signal [12]?
The binding signal was 4.7 fold enrichment.

What about the binding signal [13] of the same sequence?
The binding signal was 2.4 fold enrichment.

And the binding signal [14]?
The binding signal was 6.3 fold enrichment.

And the binding signal [15]?
Its binding signal is 1.6 fold enrichment.

Which binding signal [1] does the source give for TAATTG here?
Its binding signal is 43.5 fold enrichment.

What about the binding signal [2] of the same sequence?
Its binding signal is 17.6 fold enrichment.

What about the binding signal [3] of the same sequence?
Its binding signal is 11.2 fold enrichment.

And the binding signal [4]?
Its binding signal is 13.1 fold enrichment.

What about the binding signal [5] of the same sequence?
The binding signal was 6 fold enrichment.

What about the binding signal [6] of the same sequence?
Its binding signal is 13.3 fold enrichment.

What about the binding signal [7] of the same sequence?
Its binding signal is 10.4 fold enrichment.

And the binding signal [8]?
The binding signal was 4.9 fold enrichment.

And the binding signal [9]?
The binding signal was 11.5 fold enrichment.

What about the binding signal [10] of the same sequence?
The binding signal was 8.5 fold enrichment.

What about the binding signal [11] of the same sequence?
The binding signal was 14 fold enrichment.

What about the binding signal [12] of the same sequence?
The binding signal was 16.2 fold enrichment.

And the binding signal [13]?
Its binding signal is 5.8 fold enrichment.

What about the binding signal [14] of the same sequence?
Its binding signal is 8 fold enrichment.

What about the binding signal [15] of the same sequence?
The binding signal was 1.8 fold enrichment.

TAATCG was tested. Which binding signal [1] did it give?
The binding signal was 9.7 fold enrichment.

And the binding signal [2]?
The binding signal was 12.6 fold enrichment.

And the binding signal [3]?
Its binding signal is 8 fold enrichment.

What about the binding signal [4] of the same sequence?
The binding signal was 9.4 fold enrichment.

What about the binding signal [5] of the same sequence?
The binding signal was 7.6 fold enrichment.

What about the binding signal [6] of the same sequence?
The binding signal was 5.9 fold enrichment.

What about the binding signal [7] of the same sequence?
The binding signal was 8.1 fold enrichment.

What about the binding signal [8] of the same sequence?
Its binding signal is 5.1 fold enrichment.

What about the binding signal [9] of the same sequence?
The binding signal was 11.4 fold enrichment.

And the binding signal [10]?
Its binding signal is 8.5 fold enrichment.

What about the binding signal [11] of the same sequence?
The binding signal was 9.9 fold enrichment.

And the binding signal [12]?
Its binding signal is 10.9 fold enrichment.

And the binding signal [13]?
Its binding signal is 6.7 fold enrichment.

And the binding signal [14]?
The binding signal was 9 fold enrichment.

What about the binding signal [15] of the same sequence?
Its binding signal is 2.6 fold enrichment.

Which results are given for TAACCG?
binding signal [1]: 2.1 fold enrichment; binding signal [2]: 2 fold enrichment; binding signal [3]: 1.6 fold enrichment; binding signal [4]: 1.5 fold enrichment; binding signal [5]: 2.3 fold enrichment; binding signal [7]: 3.7 fold enrichment; binding signal [8]: 1.9 fold enrichment; binding signal [9]: 1.5 fold enrichment; binding signal [10]: 1.5 fold enrichment; binding signal [11]: 1.9 fold enrichment; binding signal [12]: 1.7 fold enrichment; binding signal [13]: 4.1 fold enrichment; binding signal [14]: 3.5 fold enrichment; binding signal [15]: 4.9 fold enrichment
